Among all 68,000 compounds or so, about 2,700 (4%) showed an effect of 50% or more. The list comes from a sample in which strong results are over-represented; it also holds similar structures and randomly drawn compounds.

For this test, the system named is Plasmodium berghei. Nature of the test: Screen against P. berghei liver stage (PbLuc), transformed with Luciferase, at 2uM. The class given is functional, HepG2. The conditions noted are these: tested at 2 uM.
As to `CO[C@H]1CCN(Cc2cnn(C)c2)[C@@H]2CN(Cc3ccncc3)C[C@H]12`, the INHIBITION is on record as -22.28%.

Take `O=C(NC1CCN(Cn2nc(-c3ccccc3)oc2=O)CC1)C1CC1`: the INHIBITION is -0.69%. In the case of `COc1ccc(N(C)C(=O)C2CN(C)CCO2)cc1Cl` (configuration not stated), the INHIBITION is -18.04%. The value for `Cc1ccc(C(=O)N2CCC(Oc3c(C)cccc3C)CC2)c(=O)[nH]1` was -11.33%; that for `CC(C)CS(=O)(=O)N1C[C@@H]2C[C@H](C(=O)N3CCOCC3)[C@H](C1)O2` was 15.36%; that for `CCCc1noc(CCC(=O)N2CCCC2c2ccc(OC)cc2)n1` (configuration not stated) was 30.29%.

Take `CCc1ccc(C(=O)N2CCCC(CNS(C)(=O)=O)C2)o1` (configuration not stated): the INHIBITION is reported as -23.94%.

As for `CCc1ccc(S(=O)(=O)N2CCCn3ncnc32)s1`, the INHIBITION turned out to be 13.38%. As for `CC(C)(O)CN1CCN(C(=O)COCC(F)(F)F)CC1`, the INHIBITION is 13.76%. For `CCCOC(C)C(=O)N1CCC(O)(c2ccc3nc(C)ccc3c2)CC1` (configuration not stated), the INHIBITION is 52.66%. With `COCCN1CCC2(CC1)CC(NC(=O)CN(C)C)c1ccccc1O2` (configuration not stated), the INHIBITION was 48.52%. On to `CCN1CC2(CC1=O)CN(C(=O)c1ccsc1)CCN(C(=O)N(C)C)C2` (configuration not stated), for which the INHIBITION was 26.44%. The value for `Cc1nsc(C(=O)NCCc2cccs2)n1` was 55.25%; that for `COCC(=O)N1CCCN(Cc2c(C)nc3ccc(Cl)cn23)CC1` was 12.43%; that for `Cc1nc(C(C)C)ncc1C(=O)N1CCc2c(nc(N(C)C)[nH]c2=O)C1` was 55.36%. `Cc1ccc(CN2CCOCC2)cc1NCc1ccsc1`: the INHIBITION is recorded as 52.85%.

In the case of `O=c1cc(C2CCNCC2)nc(CCc2ccccn2)[nH]1`, the INHIBITION was found to be 15.92%. For `Cc1cc(N2CCC(O)(CN(C)C(=O)CCN)C2)c2cnccc2n1` (configuration not stated), the INHIBITION is on record as -17.65%.

Turning to `COCc1ncn2c1CN(C(=O)c1cccc3cccnc13)CC2`, the INHIBITION was 29.3%. Take `CC(NCCNS(=O)(=O)c1cccc(Cl)c1)C1CCOCC1` (configuration not stated): the INHIBITION came out at 53.16%. `CCc1c(C(=O)N2CC(C)OC(C)(C)C2)cnn1-c1ccccn1` (configuration not stated): the INHIBITION was found to be 24.23%.

For the compound `CN(Cc1cnn(C)c1)C1CCCN(Cc2noc(C3CC3)n2)C1` (configuration not stated), the INHIBITION is 22.75%. `CN(CCCOc1ccccc1)Cc1nccn1C`: the INHIBITION was -27.01%. As to `O=C(NCC1CCC2(CCNCC2)CO1)c1cnccn1` (configuration not stated), the INHIBITION was -13.14%. Under `O[C@H]1CN(CCOc2ccc(F)cc2)CC[C@@]12CCCO2` stands 9.05%; under `O=C(c1ccsc1)N1CCC2(CCN(Cc3ccccn3)C2=O)C1` (configuration not stated), 57.85%. For `CCn1ncc(S(=O)(=O)NC(C)c2cc(OC)ccc2OC)c1C` (configuration not stated), the INHIBITION is given as 0.08%.

Regarding `COC(=O)c1cccc(S(=O)(=O)NC(=O)COC2CCCCC2)c1`, the INHIBITION is given as 19.64%. With `Cc1ccccc1C(C(=O)N(C)CCc1cn[nH]c1)N(C)C` (configuration not stated), the INHIBITION was determined as -102.03%. On to `Cc1nc(N(C)Cc2cccc(O)c2)nc2cc(S(C)(=O)=O)ccc12`, for which the INHIBITION is listed as 33.4%. For `CC(C)NC(=O)N(C)C(c1cccc(F)c1)c1ccccn1` (configuration not stated), the INHIBITION is -30.55%.

Consider `Cc1cc(N2Cc3cnn(CCO)c3C2)nc(-c2ccccc2O)n1`, for which the INHIBITION stood at 53.55%.

These data come from ChEMBL document CHEMBL4513216, “Probing the Open Global Health Chemical Diversity Library for Multistage-Active Starting Points for Next-Generation Antimalarials” (ACS Infect Dis, 2020).
